Compound activity as filed in PubChem BioAssay.
KB-3-1 tox – KB-3-1 parental cell cytotoxicity. KB-3-1 viability, CellTiter-Glo ATP luminescence, 72 h. Potency, µM (doses to about 46.1 µM), actives largely listed as cytotoxic. actives 1.4% (n = 400,000); further: on the % scale 0 is the no-effect control and ±100 the full control effect; nearly all actives have a fitted effect of over 60% in size
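Cytotoxicity in the drug-sensitive parental line KB-3-1 was scored as loss of CellTiter-Glo luminescence following 72 h incubation with compound. Values come from curve fitting of normalized concentration-response data.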
ELG1 repair inh – ELG1-dependent DNA repair inhibition; Potency, µM (highest dose often 46.1 µM), for inactives: at the top dose activity change, negative = inhibition, most hits filed as inhibitors; actives 2.3% (n = 330,000); HEK293T ELG1-luciferase reporter, luminescence, 16 h; DNA damage induced by 5-fluorouridine; further: on the % scale 0 is the no-effect control and ±100 the full control effect; nearly all actives have a fitted effect of over 55% in size
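In this reporter screen, reduction of luminescence relative to DMSO vehicle indicated activity. Compounds and 5-fluorouridine were added together to 2,000 cells per well, incubated for 16 hr at 37 °C, then developed with ONE-Glo.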
MCF10A rerep – DNA re-replication induction in MCF 10a cells. MCF 10A DNA re-replication, Hoechst nuclear intensity, 48 h. Potency, µM (doses to about 46.1 µM), for inactives: at the highest dose activity, positive = re-replication, hits mostly activators. actives 2.9% (n = 350,000). AID 624296; further: % of control where 0% means no effect; nearly all actives have a fitted effect of over 50% in size
SW480 rereplic – inducers of DNA re-replication in SW480 colon cancer cells; SW480 DNA re-replication, Hoechst DNA content imaging, 48 h; AID 624297; actives 1.8% (n = 340,000); Potency, µM (highest dose often 46.1 µM), inactives show at the top dose re-replication activation, usual class: activators; further: % of control where 0% means no effect; nearly all actives have a fitted effect of over 55% in size
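Per well, 250 cells were exposed to pinned compound for 48 hr. Nuclear DNA was visualised with Hoechst (40 min, 37 C) and total object intensity recorded by fluorescence scanning.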
KB-V1 cytotox – KB-V1 MDR subline cytotoxicity | Potency, µM (titrated, usually from 46.1 µM), most hits filed as cytotoxic | actives 3.4% (n = 400,000) | KB-V1 MDR cells viability, CellTiter-Glo, 72 h; further: on the % scale 0 is the no-effect control and ±100 the full control effect; nearly all actives have a fitted effect of over 60% in size
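Readout: CellTiter-Glo luminescence, 10 min after addition. Cells: KB-V1 MDR subline, 72 h at 37 degrees C with compound. Analysis: corrected, normalized data fitted to concentration-effect curves.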
The depositor's hits bear a star; i = inactive; ? = inconclusive; / = no result given; [ ] = remark or other dose. Sampled rows, rich in hits. Any-hit rate of the full collection: about 8.1%. The call rests on the fitted dose curve; in most records, active means well fitted curve in the direction sought with a large enough effect; inconclusive means small, poorly fitted or top-dose-only effect, or another doubt; inactive means no such curve, though single readings can be large; an effect the other way counts as inactive or inconclusive. Potency means the concentration at half of the fitted maximal effect.

SMILES	KB-3-1 tox	ELG1 repair inh	MCF10A rerep	SW480 rereplic	KB-V1 cytotox
COc1ccc(-c2nc(C)c(CCNS(=O)(=O)c3cc(C)c(C)cc3C)s2)cc1	?	/	/	/	18µM*
CCOC(=O)Cc1csc(NC(=O)CCc2ccc(S(=O)(=O)N3CCOCC3)cc2)n1	i	12µM*	?	23µM*	i
COC(=O)C1=CN(c2ccccc2OC)C(N)=C(C#N)C1c1cccc([N+](=O)[O-])c1 (stereo not given)	4.6µM*	/	/	/	4.1µM*
CCc1nc2ccc(C(=O)Nc3ccc(OC)c(OC)c3)cn2c1N(C)Cc1ccc(N(C)C)cc1	i	/	/	/	i
Cc1ccc(-c2nnc(Nc3ccccc3)c3ccccc23)cc1S(=O)(=O)NCC1CCCO1 (stereo not given)	?	21µM*	?	5%	?
COc1ccc(CCNc2c3ccccc3nc3ccccc23)cc1OC	?	?	6.5µM*	0.92µM*	?
CCn1c(/C=C/c2c(C)[nH]c3ccccc23)nc2ccccc2c1=O	i	9%	?	?	i
COc1cc(OC)c(N(C)S(=O)(=O)c2cccc(C(=O)OCC(=O)c3c[nH]c4ccccc34)c2)cc1Cl	i	21µM*	18%	?	?
CCOC(=O)c1cc2c(=O)n3cccc(C)c3nc2n(CC2CCCO2)c1=NC(C)=O (stereo not given)	?	/	?	-3%	i
Cc1cccc(-c2nc(CN3CCCC(C(=O)NC4CCCC4)C3)c(C)o2)c1 (stereo not given)	i	?	?	?	9.2µM*
Cc1nc(N2CCN(c3ccccn3)CC2)c2c(C)c(C(=O)Nc3c(F)cc(F)cc3Br)sc2n1	i	23µM*	13%	?	?
CC(NC(=S)NC1CCCCC1)c1ccc(C(C)(C)C)cc1 (stereo not given)	?	0%	5.8µM*	29%	12µM*
COc1cccc(-c2ccc3c(c2)N(Cc2cccc(F)c2)C(=O)C(C)S3)c1 (stereo not given)	i	/	/	/	i
CC(C)(C)OC(=O)N1CC2(CCCCC2)CC1Cc1ccc(C(F)(F)F)cc1 (stereo not given)	i	/	/	/	i
C=CCn1c(C(C)NC(=O)c2ccc(C)cc2)n[nH]c1=S (stereo not given)	i	12%	0%	2%	?
COc1ccccc1-c1cc(C(F)(F)F)nc(S(=O)(=O)CCCC(=O)O)n1	i	15%	?	3.5µM*	i
CCCCN(C(=O)c1cc(CN2C(=O)c3ccccc3C2=O)ccc1OC)c1c(N)n(CC(C)C)c(=O)[nH]c1=O	i	/	-5%	-1%	i
O=C1C=C(c2ccccc2Oc2ccccc2)C[C@@H](c2ccc(F)cc2)C1	i	/	/	/	i
CCS(=O)(=O)N1Cc2cc(C(=O)NCC3CC3)nc(-c3cccc(-c4cccnc4)c3)c2[C@@H]1CCO	?	/	/	/	i
COc1c(C)cccc1C(=O)Nc1ccc(N2CCN(C(=O)c3ccccc3C)CC2)cc1	/	10µM*	-10%	?	/
CN(c1ccccc1)c1ccc(/C=C(\C#N)c2nnc3n2CCCCC3)cc1[N+](=O)[O-]	?	0%	?	-5%	10µM*
CCc1nc2c(OCc3ccc(F)c(F)c3)cccn2c1N(C)C(=O)c1ccc(C)cc1	i	/	/	/	?
CCCCC(=O)NC(c1ccc(Cl)cc1)c1ccc2cccnc2c1O (stereo not given)	i	/	12µM*	1µM*	?
CCc1nc(N)nc(N)c1-c1ccc(N(C)Cc2ccccc2)c([N+](=O)[O-])c1	4.1µM*	/	14%	22%	1.8µM*
O=C1c2ccccc2-c2nccnc21	i	-6%	-2%	-8%	i
COC(=O)c1ccccc1NC(=O)CN1CCC(NC(=O)c2ccc(C)cc2)CC1	i	16µM*	12%	4%	?
COc1cc(C(=O)N2CCCCC2c2cc(C(=O)NCc3cccnc3)no2)cc(OC)c1C (stereo not given)	i	/	/	/	i
CCOC(=O)[C@H]1[C@H]2COc3ccc(Br)cc3[C@H]2N2C(=O)CN(Cc3ccc(C)cc3)C(=O)[C@@]12C	i	/	?	?	i
Cc1cccc(-c2nnc(C3CCN(S(=O)(=O)c4cccc(Cl)c4)CC3)o2)c1	i	/	/	/	i
Cc1ccc(CC(=O)N2CCN(c3ccc([N+](=O)[O-])cc3)CC2)cc1	i	-22%	11%	-5%	?
